The nature of assay [1]: liver-stage malaria parasite growth inhibition, primary screen, cell-based, HepG2, luciferase luminescence, HepG2 viability (AID 624349; in the data active = parasite load remaining mostly below about 12%, no sharp cut-off; inactive = mostly above about 10%;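 also: 100% = mean of DMSO negative control wells on the same plate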). As to conditions: P. berghei liver stage in HepG2, luciferase luminescence, concentration not given here; parasite load remaining: stronger effect = lower value; viability: measured here: HepG2 viability without parasites.
Assay [2] is described as follows: stimulators of nuclear beta-catenin in C2C12, primary screen, imaging, WNT3A-conditioned medium, mouse C2C12, NPC library (AID 1117326; in the data active = nuclear beta-catenin stimulation mostly above about 4.2%, no sharp cut-off; inactive = mostly below about 10%). As to conditions: stronger effect = higher value.
The nature of assay [3]: stimulators of insulin release from INS-1E, primary screen, cell-based, 5 mM glucose, NPC library (AID 1117329;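 active = compound raises insulin release from rat beta cells at 5 mM glucose, no numeric limit stated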). As to conditions: rat INS-1E insulin secretion, at 10 µM, stronger effect = higher value.
Assay [4] in a line: growth inhibition of GSK3B-pretreated HCT116 cells – cell-based, CellTiter-Glo, 0.2 to 20 µM (AID 1117336;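 active = compounds lowering colon cancer cell viability after pretreatment blocking the GSK3B kinase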). As to conditions: HCT116 viability after GSK3B inhibitor, at 20 µM, stronger effect = higher value.
Assay [5] in a line: inhibition of endothelial tube formation, primary screen, imaging, VEGF stimulated, CD31 staining, tube area, NPC library (AID 1117340;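 active = compound that reduces growth-factor-driven endothelial tube area in a mixed cell culture, no cutoff stated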). As to conditions: VEGF-stimulated ADSC/ECFC co-culture, at 10 µM, stronger effect = higher value.
Assay [6] can be described thus: glucagon-like peptide 1 release enhancers, primary assay, NCI-H716 cell line, NPC library (AID 1117341). As to conditions: NCI-H716 cells, at 10 µM, stronger effect = higher value.
Assay [7] can be described thus: HCT116 colon cancer cell growth inhibition, primary screen, CellTiter-Glo luminescence, NPC library (AID 1117342;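 active = compounds that lower survival of HCT116 colon cancer cells in the luminescence readout, no numeric limit stated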). As to conditions: at 20 µM (top of the series). (In ATP-based viability assays light output follows the ATP content of the culture.)
A short description of assay [8]: CellTiter-Glo luminescent readout of SW480 viability loss, NPC library primary (AID 1117343;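 active = compounds that lower viability of the colon cancer cells in the luminescence readout, with no numeric limit stated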). As to conditions: CellTiter-Glo luminescence; at 20 µM (top of the series).
Assay [9] is described as follows: decreased DLD-1 cellular survival, CellTiter-Glo luminescent readout, NPC compound collection, primary HTS (AID 1117346;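 active = compounds that lower survival of DLD-1 colon cancer cells in the luminescence readout, no cutoff given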). As to conditions: DLD-1 viability, CellTiter-Glo luminescence; at 20 µM (top of the series).
The nature of assay [10]: sensitizers of A549 cells to miR-34 induction, primary screen, imaging, A549 dox-inducible miR-34, nuclei and caspase counts (AID 1347080;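 active = compounds whose cell count with miR-34 switched on is under 0.7 times the count with it off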). As to conditions: A549 miR-34 inducible, Hoechst nuclei count, 48 h.
Assay [11] in a line: viability rescue of complex I mutant cybrids, primary screen, cell-based, galactose medium, ATP luminescence (AID 1645843;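 active = z-score of at least 1.8 in each of two replicates, scored against plate mean and spread of sample wells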;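 also: positive z means more ATP and so rescue of galactose-driven cybrid death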). As to conditions: complex I mutant cybrid cells, 72 h, stronger effect = higher value.
Assay [12] in a line: differential killing of epithelial or mesenchymal cells, primary screen, imaging, PC-3E GFP, TEM4-18 mCherry, co-culture (AID 1345086;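 active = compounds killing one labelled cell type while sparing the other, by normalised counts and ratio limits, not self-fluorescent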;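 as to all read-outs here: cells exposed to compound for 72 h before imaging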;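 as to red/green cell ratio (normalised): normalised mesenchymal count divided by normalised epithelial count so high means epithelial killing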). As to conditions: imaging cell counts, at 1 µM; for red/green cell ratio (normalised): actives lie on both sides, counts scaled to control wells, 1 = unselective.
Assay [13] is described as follows: survival rescue of mitochondrial mutant cells in low glucose, primary screen, MELAS cybrids, Rieske KO mouse fibroblasts, CellTiter-Glo (AID 1508586;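 active = mean z-score across replicates of 1.96 or higher in either the MELAS or the Rieske mutant cell line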;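 also: z relative to plate mean and SD of compound and empty wells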).
The target of assay [14] is NAD(+) hydrolase SARM1 (Homo sapiens) (UniProt Q6SZW1). Put plainly: SARM1 TIR NADase inhibitors, cell lysate, NAD-Glo luminescence (AID 1508614;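 active = compound whose remaining NAD level is above about 45 nM, limit read from the data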;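 also: higher remaining NAD means stronger inhibition of SARM1 NADase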). As to conditions: SAM-TIR HEK293T lysate NADase, at 1 µM, stronger effect = higher value.
Assay [15] addresses Mitogen-activated protein kinase 7 (Homo sapiens) (UniProt Q13164). Put plainly: ERK5 transactivation activators in reporter cells, primary screen, cell-based, HTS (AID 1508626;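 active = luciferase signal above three times the same-plate solvent-only control wells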;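 also: luciferase driven by Gal4-ERK5 fusion binding five Gal4 sites before minimal TATA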). As to conditions: HeLa Gal4-ERK5 transactivation, 18 h, at 5 µM, stronger effect = higher value.
Where [16] appears, read: measured here: relative caspase fold change +Dox/-Dox.
Setting [17] is: measured here: total cells with miR-34 induction, stronger effect = lower value.
The mark [18] stands for this setting: measured here: total cells without miR-34 induction.
[19] abbreviates: measured here: epithelial PC-3E GFP cell survival.
Where [20] appears, read: measured here: mesenchymal TEM4-18 mCherry cell survival.

Where “and” joins values, the source holds several entries; their conditions need not be identical. Equal entries are not always repeated. Calls of active or inactive are those of the source.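 The calls were made as follows, unless noted: active = compound raises GLP1 secretion from the human gut endocrine cells, with no numeric limit stated; inactive = the rest.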

One may read the viability as a read-out of living cells in per cent, often relative to untreated cells.

Chain of NAD(+) hydrolase SARM1 (Homo sapiens) (Q6SZW1 whole entry, looked up, the tested form may be a part): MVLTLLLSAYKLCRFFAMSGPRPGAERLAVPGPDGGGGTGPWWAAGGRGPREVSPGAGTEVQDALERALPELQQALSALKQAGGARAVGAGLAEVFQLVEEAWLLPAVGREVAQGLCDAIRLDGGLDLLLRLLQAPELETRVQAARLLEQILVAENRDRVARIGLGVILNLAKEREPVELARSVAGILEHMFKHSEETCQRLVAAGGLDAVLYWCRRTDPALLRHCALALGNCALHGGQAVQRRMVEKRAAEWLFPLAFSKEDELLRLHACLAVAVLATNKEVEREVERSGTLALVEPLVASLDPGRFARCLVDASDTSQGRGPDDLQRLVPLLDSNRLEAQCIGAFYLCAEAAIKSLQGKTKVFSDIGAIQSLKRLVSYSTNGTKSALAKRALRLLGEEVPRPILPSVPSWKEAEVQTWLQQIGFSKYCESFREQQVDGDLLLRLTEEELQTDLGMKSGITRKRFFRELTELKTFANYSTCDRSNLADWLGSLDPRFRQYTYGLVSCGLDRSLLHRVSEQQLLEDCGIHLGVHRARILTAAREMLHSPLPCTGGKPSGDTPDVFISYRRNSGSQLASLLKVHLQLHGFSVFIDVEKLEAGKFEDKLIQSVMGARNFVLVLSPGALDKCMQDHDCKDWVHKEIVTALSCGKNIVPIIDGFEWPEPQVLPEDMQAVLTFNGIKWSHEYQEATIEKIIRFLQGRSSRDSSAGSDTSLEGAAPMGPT
Chain of Mitogen-activated protein kinase 7 (Homo sapiens) (Q13164 whole entry, looked up, the tested form may be a part): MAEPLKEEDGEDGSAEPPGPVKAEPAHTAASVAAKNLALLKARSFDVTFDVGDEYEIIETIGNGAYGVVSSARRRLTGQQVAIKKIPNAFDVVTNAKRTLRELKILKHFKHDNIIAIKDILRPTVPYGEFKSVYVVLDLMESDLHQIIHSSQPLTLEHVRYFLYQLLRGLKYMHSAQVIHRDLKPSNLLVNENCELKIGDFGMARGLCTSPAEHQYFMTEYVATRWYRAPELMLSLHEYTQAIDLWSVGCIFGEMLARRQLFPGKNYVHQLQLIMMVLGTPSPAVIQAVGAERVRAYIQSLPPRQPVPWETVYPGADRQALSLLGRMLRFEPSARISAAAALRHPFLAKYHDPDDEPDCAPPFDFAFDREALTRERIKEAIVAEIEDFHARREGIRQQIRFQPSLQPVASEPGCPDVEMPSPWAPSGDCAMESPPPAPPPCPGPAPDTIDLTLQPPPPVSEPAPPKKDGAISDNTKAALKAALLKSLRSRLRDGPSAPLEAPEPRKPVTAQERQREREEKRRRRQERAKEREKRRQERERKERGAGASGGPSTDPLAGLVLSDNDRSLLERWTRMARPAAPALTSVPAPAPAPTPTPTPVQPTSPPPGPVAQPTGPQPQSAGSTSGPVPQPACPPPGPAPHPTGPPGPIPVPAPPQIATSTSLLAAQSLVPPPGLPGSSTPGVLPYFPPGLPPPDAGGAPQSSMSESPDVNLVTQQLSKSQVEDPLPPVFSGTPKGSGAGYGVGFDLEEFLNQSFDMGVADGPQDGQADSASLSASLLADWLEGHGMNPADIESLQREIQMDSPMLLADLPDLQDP

On to `CCN(CC)CCOC(=O)C(O)(c1ccccc1)c1ccccc1`, for which, in [1], the parasite load remaining was 103% (inactive). In addition, the viability in [1] came out at 95.8%. In addition, the nuclear beta-catenin stimulation in assay [2] (at 10 µM) is -0.3% (inactive); in [2] (stimulation, at 2 µM), -1.2%. Besides, the insulin secretion stimulation in [3] is 4% (inactive). Further, the viability decrease in [4] is -5.8% (inactive). In addition, in [5], the tube area decrease is -5.7% (inactive). For the same compound, the GLP1 secretion stimulation in assay [6] is 1% (inactive). The inhibition of viability in [7] is 1.8% (inactive). The viability decrease (inhibition) in [8] was -15.1% (inactive); in assay [9] it was 2.6% (inactive). Also, the fold change was 1.01 (inactive) in assay [10] (stronger effect = lower value) and 1.6 in [10] (setting [16]). The cell count was determined as 10200 in assay [10] (setting [17]) and 10100 in [10] (setting [18]). Also, the z-score in [11] was 0.79 (inactive).

As for `COc1cc(N)c(Cl)cc1C(=O)NC1CN2CCC1CC2` (stereo not drawn), the parasite load remaining in [1] was 103% (inactive). Further, the viability in [1] stood at 107%. Further, the nuclear beta-catenin stimulation in assay [2] (at 10 µM) is -1.2% (inactive); in [2] (stimulation, at 2 µM), 0%. For the same compound, in [3], the insulin secretion stimulation is 3% (inactive). In assay [4], the viability decrease is 0.8% (inactive). In addition, the tube area decrease in assay [5] is -1.2% (inactive). Besides, in assay [6], the GLP1 secretion stimulation was 6.7% (inactive). Besides, the inhibition of viability in assay [7] is 15.8% (inactive). Further, the viability decrease (inhibition) is -5.8% (inactive) in assay [8] and 1.7% (inactive) in [9]. For the same compound, the fold change in [10] (stronger effect = lower value) was 0.946 (inactive); in assay [10] (stronger effect = lower value, cell number ratio, induced over uninduced), 0.971 (inactive); in assay [10] (setting [16]), 1.7 and 0.526. The cell count in assay [10] (setting [17]) is 9370 and 10300; in assay [10] (setting [18]), 9910 and 10600. The z-score in [11] is 0.86 (inactive) and -0.355 (inactive).

With `O=C1C2CC=CCC2C(=O)N1SC(Cl)(Cl)Cl` (stereo not drawn), the nuclear beta-catenin stimulation in [2] (at 10 µM) is 14.9% (active); in assay [2] (stimulation, at 2 µM), 44.5%. Also, the insulin secretion stimulation in assay [3] is 0.6% (inactive). Also, in assay [4], the viability decrease is 98.9% (active). For the same compound, the tube area decrease in assay [5] was 108% (active). Also, in [6], the GLP1 secretion stimulation was 0.3% (inactive). For the same compound, the inhibition of viability in assay [7] was 99.3% (active). Further, the viability decrease (inhibition) in assay [8] and in assay [9] was 102% (active) in each case. Besides, the red/green cell ratio (normalised) in [12] is 1.09 (inactive). For the same compound, the values for the normalised cell number in assay [12] (setting [19]) and in assay [12] (setting [20]) were 1.03 and 1.13, respectively.

In the case of `CC[C@]1(O)CC[C@H]2[C@@H]3CCC4=CCCC[C@@H]4[C@H]3CC[C@@]21C`, in [1], the parasite load remaining is 95.1% (inactive). Further, the viability in [1] is 75.2%. Moreover, the nuclear beta-catenin stimulation is 8.1% (inactive) in assay [2] (at 10 µM) and 0.5% in assay [2] (stimulation, at 2 µM). In addition, the insulin secretion stimulation in assay [3] is 1.8% (inactive). Moreover, in [4], the viability decrease was 70.7% (active). Besides, the tube area decrease in [5] was 66.4% (active). In [6], the GLP1 secretion stimulation is 2.3% (inactive). In assay [7], the inhibition of viability is 64.1% (active). Besides, the viability decrease (inhibition) in assay [8] is 97.8% (active); in [9], 73% (active).

Take `C=C1C[C@@H]2[C@H](CC[C@]3(C)C(=O)CC[C@@H]23)[C@@]2(C)C=CC(=O)C=C12`: the parasite load remaining in assay [1] is 41% (inactive). Besides, the viability in assay [1] is 86.7%. Also, the nuclear beta-catenin stimulation in assay [2] (at 10 µM) was 2.3% (inactive); in [2] (stimulation, at 2 µM), -0.3%. Also, the insulin secretion stimulation in [3] was 12.9% (inactive). Also, in [4], the viability decrease was 2.6% (inactive). Besides, the tube area decrease in assay [5] is 6.3% (inactive). Further, the GLP1 secretion stimulation in assay [6] was 8.3% (inactive). In addition, the inhibition of viability in assay [7] was -12.1% (inactive). The results for the viability decrease (inhibition) in assay [8] and in assay [9] were 24.7% (inactive) and -20.4% (inactive), respectively. The z-score is 0.961 (inactive) in assay [13] (MELAS cybrid survival, CellTiter-Glo 48 h, stronger effect = higher value) and 0.0493 in [13] (Rieske KO mouse fibroblast survival, CellTiter-Glo 72 h). For the same compound, in assay [14], the remaining NAD was 10 nM (inactive). In addition, in [15], the luciferase signal was 60 AU (inactive).

As for `CC1Sc2c(C(=O)O)c(=O)c3cc(F)c(N4CCNCC4)cc3n21` (stereo not drawn), the nuclear beta-catenin stimulation in assay [2] (at 10 µM) was -0.2% (inactive); in assay [2] (stimulation, at 2 µM) it was 2.5%. For the same compound, the insulin secretion stimulation in assay [3] was 1.4% (inactive). Moreover, the viability decrease in assay [4] was 43.4% (inactive). Besides, the tube area decrease in assay [5] was -8.5% (inactive). The GLP1 secretion stimulation in assay [6] was 2.3% (inactive). The inhibition of viability in assay [7] was 50.6% (active). The viability decrease (inhibition) is 40.9% (inactive) in [8] and 40.8% (inactive) in assay [9]. For the same compound, the red/green cell ratio (normalised) in assay [12] is 1.16 (inactive). The normalised cell number in [12] (setting [19]) was determined as 1; in assay [12] (setting [20]), 1.16.

These data come from PubChem BioAssay.
